In PubChem BioAssay (NCATS):
Inconclusive results are not listed. Values without a mark were called inactive. Active and inactive are the calls of the source. The call rests on the fitted dose curve; in most records, active means well fitted cell-killing curve with a large enough effect; inconclusive means small, poorly fitted or top-dose-only effect, or effect the other way; inactive means no such curve, though single readings can be large or run the other way.

Assay: qHTS of pediatric cancer cell lines to identify multiple opportunities for drug repurposing: Confirmatory screen for Rh30 cells (AID 1347126); further: nearly all actives have a fitted effect of over 55% in size; on activity change, negative = cytotoxic: on the % scale 0 is the no-effect control and ±100 the full control effect
Conditions: Rh30 rhabdomyosarcoma cell viability; series mostly up to 45.9 µM; activity change, negative = cytotoxic: at the top concentration
Summary of the method: (§1)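 Cells (500-1,000/well) in growth media were settled 5 h at 37 degrees C, then given compounds for 48 h. Viability was read as CellTiter-Glo luminescence. Primary runs used MIPE at 11 points (0.78 nM-46 µM) and NPC at 8 points (0.59 nM-46 µM); follow-ups used 11 points.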
Potency means the concentration at half of the fitted maximal effect.

| SMILES | activity change, negative = cytotoxic [%] | Potency |
| --- | --- | --- |
| COc1cccc2c1C(=O)c1c(O)c3c(c(O)c1C2=O)C[C@@](O)(C(C)=O)C[C@H]3O[C@H]1C[C@H](N)[C@H](O)[C@H](C)O1 | -10.3 |  |
| CC(C)N1[N]C(=C2C=c3cc(O)ccc3=N2)c2c(N)ncnc21 |  | 1.65 µM (active) |
| Oc1cc(-c2nc(-c3ccccc3)[nH]c2-c2ccncc2)ccc1Cl |  | 1.31 µM (active) |
| CC(=O)NCC(=O)N1[C@H]2CC[C@H]1c1cc(Nc3ncc(C(F)(F)F)c(NC4CCC4)n3)ccc12 |  | 3.69 µM (active) |
| N#CNC(=NCCCCCCOc1ccc(Cl)cc1)Nc1ccncc1 |  | 0.0185 µM (active) |
| CN[C@H]1[C@@H](O)[C@@H]2O[C@@H]3O[C@H](C)CC(=O)[C@]3(O)O[C@@H]2[C@@H](NC)[C@H]1O | 2.08 |  |
| O=S(=O)(O)CCSSCCS(=O)(=O)O | 0 |  |
| CN(C)c1ccc(C(=O)NCCCCCCC(=O)NO)cc1 |  | 3.29 µM (active) |
| COc1ccc(C(C)=O)c(O)c1 | 0.362 |  |
| CC(C)C[C@H](NC(=O)CNC(=O)c1cc(Cl)ccc1Cl)B1OC(=O)CC(CC(=O)O)(C(=O)O)O1 (stereo partly drawn) |  | 2.33 µM (active) |

Assay: qHTS of pediatric cancer cell lines to identify multiple opportunities for drug repurposing: Confirmatory screen for Saos-2 cells (AID 1347127); further: nearly all actives have a fitted effect of over 60% in size;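 on activity change, negative = cytotoxic: plate controls were DMSO for no effect and bortezomib for full effect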
Conditions: Saos-2 osteosarcoma cell viability; series mostly up to 45.9 µM; activity change, negative = cytotoxic: at the top concentration
Summary of the method: as §1

| SMILES | Potency | outcome | activity change, negative = cytotoxic [%] |
| --- | --- | --- | --- |
| Oc1cc(-c2nc(-c3ccccc3)[nH]c2-c2ccncc2)ccc1Cl | 2.61 µM (active) |  |  |
| Nc1ncn([C@@H]2O[C@H](CO)[C@@H](O)[C@@H]2O)c(=O)n1 | 20.8 µM (active) |  |  |
| COc1cc([C@@H]2c3cc4c(cc3[C@H](O)[C@H]3COC(=O)[C@@H]23)OCO4)cc(OC)c1OC | 0.522 µM (active) |  |  |
| CC[C@@]1([C@@H]2O[C@@H]([C@H]3O[C@@](O)(CO)[C@H](C)C[C@H]3C)C[C@H]2C)CC[C@H]([C@]2(C)CC[C@]3(C[C@H](O)[C@@H](C)[C@@H]([C@@H](C)[C@@H](OC)[C@H](C)C(=O)O)O3)O2)O1 | 0.723 µM (active) |  |  |
| COC(=O)[C@@H]1[C@H]2C[C@@H]3c4[nH]c5ccccc5c4CCN3C[C@@H]2CC[C@@H]1O |  | inactive |  |
| C=CC(=O)Nc1ccc2ncnc(Nc3ccc(OCc4cccc(F)c4)c(Cl)c3)c2c1 | 7.37 µM (active) |  |  |
| COc1ccc(C=Cc2cc(OC)c(OC)c(OC)c2)cc1NC(=O)[C@H](N)CO | 0.0737 µM (active) |  |  |
| CCc1cc(C(C)=NOCc2ccc(C3CCCCC3)c(C(F)(F)F)c2)ccc1CN1CC(C(=O)O)C1 | 14.7 µM (active) |  |  |
| COc1ccc(Nc2cc(-c3cnc(N)nc3)nc(N3CCOCC3)n2)cn1 | 3.29 µM (active) |  |  |
| CC(C)C[C@H](NC(=O)[C@@H](NC(=O)c1cccc(-c2ccccc2)n1)[C@@H](C)O)B(O)O | 0.414 µM (active) |  |  |
| CCCCC(=O)O[C@]1(C(=O)CO)[C@@H](C)C[C@H]2[C@@H]3CCC4=CC(=O)C=C[C@]4(C)[C@@]3(F)[C@@H](O)C[C@@]21C |  |  | 7.54 |
| Cc1ncc(-c2ccnc(Nc3ccc(S(C)(=O)=O)cc3)n2)n1C(C)C | 3.69 µM (active) |  |  |
| Cc1[nH]c(C=C2C(=O)Nc3ccccc32)c(C)c1CCC(=O)O |  |  | 8.45 |
